Screening results: PubChem, Broad Institute
EWS-Fli block = inhibitors of EWS/Fli oncoprotein transcriptional activity. actives 0.67% (n = 350,000). AID 651661. inhibition, % at 12.6 µM. A673 NR0B1-luciferase reporter, viability-normalised;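 active = mean inhibition of at least 50% after viability correction, with every replicate also passing that limit; inconclusive = mean reaches 50% but only one of two replicates passes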;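 also: firefly luciferase signal divided by Alamar Blue viability fluorescence both relative to DMSO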
esBAF inh = blocks esBAF chromatin remodeling in mouse ES cells | Bmi1-luciferase knock-in reporter, 24 h; 100% = twice the neutral-well signal | reporter increase, % at 12.5 µM | actives 2% (n = 350,000) | AID 602393; in the data active = activation above about 40%; inconclusive = no clear call, values can overlap the other calls;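 also: 0% = median of the plate's neutral control wells and 100% = double that signal; a rise in the Bmi1 reporter signal indicates esBAF inhibition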
MITF TRPM1 HTS = MITF TRPM1 promoter activation in melanoma cells. actives 0.75% (n = 300,000). SK-MEL-5 TRPM1-promoter luciferase, 24 h; % of positive control, neutral wells = 0. AID 588334. activation, % at 12.5 µM;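 active = mean activation of at least 80% with every replicate also reaching 80%; inconclusive = mean reaches 80% but some replicate falls short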;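 also: 0% = neutral control wells and 100% = parthenolide positive control wells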
PAX8 inh HTS = PAX8 transcriptional activity inhibition; inhibition, % at 12.6 µM; actives 1.2% (n = 360,000); AID 652154; RMG-I TPO-luciferase reporter, SteadyGlo, 24 h;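 active = mean replicate inhibition at least 60% with every replicate also reaching 60%; inconclusive = only one of the two criteria is met; inactive = mean below 60% and not all replicates reaching 60%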;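 also: luciferase light reporting Pax8 driven TPO promoter activity; plate controls were median of neutral control wells for no effect and mitoxantrone controls for full effect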
Wnt act = Wnt/beta-catenin pathway activation | Wnt/beta-catenin reporter cell assay, activator, plate reader | activation, % at 9.35 µM | actives 1.2% (n = 300,000) | AID 743398; in the data active = activation above about 30%, passing the limit was not always enough; inconclusive = no clear call, values can overlap the other calls;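 also: 0% = neutral control wells and 100% = positive control wells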
MITF TRPM1 inh = MITF TRPM1 promoter inhibition in SK-MEL-5 cells; SK-MEL-5 TRPM1 promoter luciferase, 24 h; inhibition, % at 12.5 µM; actives 0.83% (n = 330,000); AID 488899;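 active = mean inhibition across replicates of 60% or more, whatever share of single replicates reaches that level; inconclusive = some that reach 60%, reason not given; inactive = mean inhibition across replicates below 60%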
esBAF Ring1 qPCR = esBAF inhibition confirmed by Ring1 de-repression; shares compounds with esBAF inh; mouse ESC E14, Ring1 mRNA RT-qPCR fold change; fold change at 33 µM; 550 tested, under 10 active;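 active = Ring1 gene expression raised more than 2-fold over untreated cells in both replicates at either tested dose; inconclusive = only one replicate above 2-fold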;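 also: Ring1 transcript normalised to actin housekeeping signal by TaqMan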
Fgf4 repress = represses Fgf4 in mouse ESCs, confirming esBAF inhibition; Fgf4 expression fold change at 33 µM; mouse ESC E14, Fgf4 mRNA qPCR fold change; hits give low values; actives 4% (n = 550); shares compounds with esBAF inh;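 active = Fgf4 expression under 0.8 fold of control in both repeat measurements at one or both tested doses; inconclusive = under 0.8 fold in just a single repeat measurement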;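 also: Fgf4 transcript normalised to actin in duplex TaqMan qPCR; cells exposed to compound for 24 h before lysis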
Bmi1 derepress = de-represses Bmi1 in mouse ESCs, confirming esBAF inhibition; shares compounds with esBAF inh; mouse ESE14 ES cells, Bmi1 mRNA qPCR fold; hits give high values; fold change at 33 µM; 550 tested, under 10 active; AID 743180;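 active = Bmi1 expression fold change above 6 at either tested concentration, seen in replicate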;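 also: higher fold means more Bmi1 de-repression and stronger esBAF inhibition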
A549 tox SP = kills or reduces viability of A549 cells. shares compounds with esBAF inh. A549 cytotoxicity, plate reader. cell viability change % (negative = cytotoxic), % at 25 µM, hits read low. 550 tested, under 10 active. AID 743188; call rule not given here
HepG2 cytotox SP = HepG2 cell cytotoxicity at single point; shares compounds with esBAF inh; plate reader; hits give low values; activity change, negative = inhibition, % at 25 µM; actives 4% (n = 550); in the data active = activity change below about -50%
HEK293 cytotox SP = kills or reduces viability of HEK293 cells. shares compounds with esBAF inh. HEK293 cytotoxicity, plate reader. activity change, negative = inhibition, % at 25 µM, hits read low. actives 3% (n = 550); in the data active = activity change below about -38%, passing the limit was not always enough
Numbers without * were called inactive; ? = inconclusive; nt = no result shown. Shown are actives, neighbours in structure and some others; about 4% of the full set was active somewhere.

SMILES | EWS-Fli block | esBAF inh | MITF TRPM1 HTS | PAX8 inh HTS | Wnt act | MITF TRPM1 inh | esBAF Ring1 qPCR | Fgf4 repress | Bmi1 derepress | A549 tox SP | HepG2 cytotox SP | HEK293 cytotox SP
C[C@H](CO)N1C[C@H](C)[C@H](CN(C)CC2CCCCC2)Oc2c(NS(=O)(=O)c3cn(C)cn3)cccc2C1=O | 9.0 | 1.7 | nt | 3.0 | nt | nt | nt | nt | nt | nt | nt | nt
COC(=O)C1CCc2c(ccc3c2CCCC3)C1=O (stereo not drawn) | -1.5 | 59.9* | 100.8* | -61.4 | -3.7 | -100.0 | 1.13 | 0.962 | 1.3 | -12.5 | 2.2 | -14.1
c1ccc(CCNc2ccc3c(c2)Cc2ccccc2-3)nc1 | -128.5 | 82.2* | 50.5 | -202.1 | 4.5 | -43.6 | 1.18 | ? | 1.45 | -22.0 | 2.1 | -40.9
Cc1ccc(-c2nc3ccccc3[nH]2)s1 | nt | nt | 60.6 | nt | nt | -55.4 | nt | nt | nt | nt | nt | nt
O=C1C(=C2CCc3ccccc32)Cc2ccccc21 | -47.5 | 70.9* | nt | -91.9 | 4.7 | nt | 1.21 | 1.07 | 1.49 | -2.8 | 22.3 | -2.9
O=C(Nc1ccc2c(c1)C(=O)c1ccccc1-2)c1ccccc1 | -112.3 | 94.5* | 39.1 | -116.8 | -2.3 | -42.3 | 1.1 | 0.842 | 1.44 | -5.3 | -23.2 | -10.6
CCc1ccc2cc3c(cc2n1)C(=O)c1ccccc1-3 | -121.7 | 61.3* | nt | -114.6 | ? | nt | 1.28 | ? | 3.82 | 8.6 | -10.9 | 6.3
CCn1c(C)nc2cc(C(=O)NN=Cc3ccccc3OC(F)F)ccc21 | -121.8 | 79.4* | 90.4* | -161.6 | -3.4 | -85.4 | 1.08 | 1.2 | 1.37 | -11.3 | -26.5 | -11.0
COc1cccc(-c2nc(NC3CCCC3)c3ccccc3n2)c1O | 11.8 | -1.5 | -11.4 | 8.0 | -7.6 | 14.3 | nt | nt | nt | nt | nt | nt
COc1ccc(C(=O)c2ccc(-c3ccc(OC)cc3)nc2)cc1 | -39.9 | 6.0 | 19.9 | -9.4 | -0.8 | -60.5 | nt | nt | nt | nt | nt | nt
O=C(/C=C/c1ccccc1)Nc1cc(NC(=O)/C=C/c2ccccc2)cc(C(=O)O)c1 | 24.9 | -6.3 | -17.1 | 14.2 | 1.0 | 17.9 | nt | nt | nt | nt | nt | nt
O=C(Nc1nc(-c2ccc([N+](=O)[O-])cc2)cs1)c1c(F)cccc1F | -2.0 | 12.6 | 15.8 | -50.1 | 1.9 | -15.7 | nt | nt | nt | nt | nt | nt
Cc1ccc(Nc2nc(-c3cccnc3)cs2)cc1Cl | -95.9 | 62.7* | nt | -102.1 | -0.7 | -16.0 | 1.05 | 0.74* | 1.69 | -6.8 | -2.1 | -4.6
O=C(Cc1ccccn1)c1ccc(Cl)cc1 | -73.5 | 100.0* | 104.0* | -176.1 | 20.5 | -93.9 | 1.16 | 0.868 | 1.63 | -5.6 | 2.0 | -7.4
Cc1cc(=O)oc2cc(NC(=O)c3cccc(F)c3)ccc12 | -99.5 | 68.3* | 51.5 | -36.5 | 20.5 | -55.3 | 1.21 | 0.919 | 0.948 | -8.2 | -13.1 | -0.1
Cc1ccc(Nc2nc(Cl)nc(NC(C)(C)C)n2)cc1 | -100.0 | 76.7* | 99.9* | -84.1 | 10.2 | -94.8 | 1.08 | ? | 1.92 | 4.1 | -17.7 | -7.1
Cc1ccc(CN2CC(C(=O)Nc3cc(C)ccn3)CC2=O)cc1 (stereo not drawn) | -55.6 | 71.8* | 22.1 | 12.5 | ? | -23.2 | 0.576 | 0.439* | 3.47 | 2.6 | -21.4 | -8.6
O=C1c2ccccc2C2N1CCCN2C(=O)c1sc2ccccc2c1Cl (stereo not drawn) | -68.9 | 64.4* | nt | -56.9 | -1.5 | nt | 0.998 | 0.946 | 1.79 | 14.9 | -7.4 | -24.9
c1ccc2cc(C3CCCCC3)ncc2c1 | -81.7 | 76.3* | 99.0* | -36.4 | 25.2 | -90.3 | 1.33 | ? | 1.55 | 1.6 | -41.1 | 12.5
Cc1ccc(-c2cnc3c(c2)C(=O)N([C@H](C)CO)C[C@H](C)[C@@H](CN(C)C(=O)Cc2ccccc2)O3)cc1 | 2.2 | -2.9 | nt | nt | nt | nt | nt | nt | nt | nt | nt | nt
O=C(O)C=C1CCN(c2ncc(C(F)(F)F)cc2Cl)CC1 | nt | 63.0* | nt | -64.0 | 19.2 | -25.0 | 1.14 | 1.13 | 1.5 | -6.1 | -13.4 | -9.2
C(=Cc1cnnc2ccccc12)c1ccccc1 | -72.6 | 137.6* | 41.5 | -54.5 | -3.4 | -44.8 | 0.949 | 0.973 | 1.33 | -7.1 | 93.8 | -1.8
COc1ccc2c(c1)CC/C(=C/c1ccccn1)C2=O | -70.3 | 67.8* | 46.2 | -44.0 | 25.6 | -38.1 | 1.1 | 0.375* | 4.98 | -4.0 | -15.5 | -21.8
COc1cccc(-c2cnc3c(c2)C(=O)N([C@@H](C)CO)C[C@@H](C)[C@H](CN(C)Cc2ccncc2)O3)c1 | -2.0 | 3.5 | nt | nt | nt | nt | nt | nt | nt | nt | nt | nt
COc1ccccc1-c1ccc2n(c1=O)C[C@@H]1[C@@H](CO)[C@H](C(=O)NCC3CC3)N(S(C)(=O)=O)[C@H]21 | -1.5 | -2.1 | nt | -1.7 | nt | nt | nt | nt | nt | nt | nt | nt
SMILES | EWS-Fli block | esBAF inh | MITF TRPM1 HTS | PAX8 inh HTS | Wnt act | MITF TRPM1 inh | esBAF Ring1 qPCR | Fgf4 repress | Bmi1 derepress | A549 tox SP | HepG2 cytotox SP | HEK293 cytotox SP
CCCOc1ccc(NC(=O)C2CC(=O)N/C(=N/N=C(C)/C=C/c3ccc(N(C)C)cc3)S2)cc1 (stereo not drawn) | nt | 59.3* | 57.8 | nt | nt | -56.2 | 0.952 | 0.898 | 1.33 | -2.4 | -18.8 | -4.3
CCC(N=c1cc(-c2ccc(OC)c(OC)c2)oc2ccc(C)cc12)C(=O)O (stereo not drawn) | -17.1 | nt | 3.9 | -21.4 | 10.1 | -2.8 | nt | nt | nt | nt | nt | nt
OC1=C(O)c2nc3cc(F)ccc3nc21 | 2.3 | -5.3 | nt | 12.7 | 2.9 | 20.9 | nt | nt | nt | nt | nt | nt
Cc1ccc(Cl)cc1NC(=O)COC(=O)c1ccccc1O | -17.9 | nt | 4.8 | 10.5 | 0.1 | 1.3 | nt | nt | nt | nt | nt | nt
CC(C)C#Cc1cnc2c(c1)C(=O)N([C@@H](C)CO)C[C@H](C)[C@H](CN(C)Cc1ccccn1)O2 | 0.0 | -1.1 | nt | -11.7 | nt | nt | nt | nt | nt | nt | nt | nt
COc1cccc(-c2nc(-c3ccc(NC(=O)c4cccs4)cc3)no2)c1 | nt | 62.0* | 52.1 | nt | nt | -54.4 | 1.1 | 0.861 | 1.5 | -15.0 | -6.2 | -18.3
COc1ccc(NC(=O)N(C)C[C@H]2OCCCC[C@H](C)Oc3ccc(NC(=O)Nc4ccc5c(c4)OCO5)cc3C(=O)N([C@@H](C)CO)C[C@H]2C)cc1 | 4.8 | nt | nt | -8.0 | nt | nt | nt | nt | nt | nt | nt | nt
O/N=C\c1cnc(N2CCN(c3ccccc3)CC2)s1 | -12.2 | 84.3* | ? | -127.8 | -1.1 | -87.6 | 0.953 | 0.849 | 1.64 | -6.9 | -36.0 | -7.8
